40 molecules from PubChem BioAssay (NCI) can be followed below.

Compounds without any hit were thinned out: in the full panel of roughly 83,000, 20% have a hit.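 For each line, cells grew in 96-well plates with the test compound present at a single concentration for 48 hours.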 Values without a mark were called inactive. Active and inactive are the calls of the source.

This experiment relates to NCI-H226 lung. Description: NCI-60 one-dose screen, 48 h (100 = growth as untreated, 0 = no growth, -100 = all killed). The following applies: 10 µM. Here is the method:
Growth inhibition of the NCI-H226 human Non-Small Cell Lung tumor cell line is measured as a screen for anti-cancer activity. Cells are grown in 96 well plates and exposed to the test compound for 48 hours. Compounds are tested at a single concentration, which is 10^-5 M for most compounds. The reported endpoint is percent growth (GI% or GIPRCNT), where numbers from 0 - 100% represent growth inhibition, and numbers from -100% - 0 represent cell death. For example, a value of 40 represents 60% growth inhibition. A value of 0 means no net growth occurred over the course of the experiment. A value of -40 indicates 40% of cells at the beginning of the experiment died by the end of the experiment. A value of -100 means all cells are dead at the end of the experiment.
NCI-60 Human Tumor Cell Lines Screen was performed using the standard one-dose NCI protocol, which is described in more detail at https://dtp.cancer.gov/discovery_development/nci-60/default.htm.
Compounds with GIPRCNT values below 10 were considered active. Activity score was based on GIPRCNT using the following formula: […]
Score is 0 for GIPRCNT values of 100 or above, 50 for GIPRCNT values of 0, and 100 for GIPRCNT values of -100.
Turning to `N#CN1CC[C@H](C(=O)Nc2ncc(-c3ccccc3)s2)C1`, the growth was -6.52% (active).
For `COC(=O)c1cnc2c(c1)Oc1ccccc1-c1ccnn1-2`, the growth was 83.9%.
Regarding `Cc1nnc2c3nnc(-c4ccc(Cl)cc4)n3c3ccccc3n12`, the growth was 94.7%.
For `CC(C)C[C@H](NC(=O)Cn1ccc(Nc2ccccc2)cc1=O)B(O)O` the value was -71.1% (active).
Turning to `CC(=O)c1c(O)cc2c3c1OC(C)(C)C1CCC(C)(CC31)O2` (stereo not given), the growth is 85.8%.
In the case of `CCOC(=O)c1ccc(NC(=O)Nc2nncs2)cc1`, the growth is -21.3% (active).
With `CN(C1c2ccccc2Oc2ccccc21)S(=O)(=O)c1cc(Cl)ccc1Cl`, the growth is 62.7%.
In the case of `COc1ccc(-c2nc(SCC(=O)c3ccc(Br)cc3)[nH]c(=O)c2C#N)cc1`, the growth was 98.1%.
Take `Cc1ccc(/C(CS(=O)(=O)c2ccc(C)cc2)=N\O)cc1`: the growth was 93.6%.
The figure for `c1ccc(CNc2nc(Nc3ccc(-c4nc5ccccc5[nH]4)cc3)c3cn[nH]c3n2)cc1` is 39.6%.
For `COc1cc(-c2n/c(=C\c3c(O)[nH]c4ccccc34)cc3c2=Nc2ccccc2-3)cc(OC)c1OC` the value was 22%; for `CC[C@@]1(C(N)=O)CC2C=CC1C2` (stereo not given in full), 102%.
As to `C[n+]1c(/C=C/c2c[nH]c3ccccc23)ccc2ccccc21`, the growth was 62.3%.
Regarding `NS(=O)(=O)c1ccc(N2N=C(c3ccc(-c4ccccc4)cc3)CC2c2ccc(Cl)cc2)cc1` (stereo not given), the growth was 81%.
As to `CCCCNC(=O)Oc1ccc(/C(=C(\C)c2ccc(OC)cc2)c2ccc(OCCN3CCCCC3)cc2)cc1`, the growth was 96.5%.
Regarding `CC(C)c1[nH]nc2c(NCc3ccc(-c4ccccn4)cc3)nc(SCCN(C)C)nc12`, the growth was 2.16% (active).
For the molecule `C[C@@H]1C(=O)N(C[C@H](Cc2ccccc2)NC(=O)OCc2ccccc2)[C@]1(Cc1ccccc1)C(=O)OCc1ccccc1`, the growth is 48.5%.
For `O=C(NNC(=O)c1ccncc1)Nc1ccc([N+](=O)[O-])cc1` the value was 115%; for `Nc1cc2c(cc1Cl)-c1ccc(Cl)cc1C2=O`, 105%.
In the case of `Fc1ccc2[nH]c3c(NCCCN4CCOCC4)ncnc3c2c1`, the growth was 62.2%.
For `C/C(=N\NC(=O)c1sc(=S)n(C)c1N)c1cc2ccccc2o1` the value was 73.9%; for `C[C@H](NC(=O)[C@@H]1CSSC[C@@H](NC(=O)Cc2nc3ccccc3cc2O)C(=O)NCC(=O)N1C)c1ccccc1`, 104%; for `CCOc1nc(-c2ccccc2)cc2c(O)c(C(=O)NCCCO)[nH]c(=O)c12`, 94.7%.
In the case of `CC(C)c1[nH]nc2c(NCc3ccc(-c4ccccn4)cc3)nc(SCCN)nc12`, the growth was -0.633% (active).
Turning to `COC(=O)[C@]12CC[C@@H](C)[C@H](C)[C@@H]1C1=CC[C@@H]3[C@@]4(C)C[C@@H](O)[C@H](O)[C@@](C)(CO)[C@@H]4[C@H](O)C[C@@]3(C)[C@]1(C)CC2`, the growth is -42.8% (active).
For `Cc1cc(C(C)(C)CC(C)(C)C)ccc1OCCOCC[N+](C)(C)Cc1ccccc1` the value was -18% (active); for `Nc1c(C(=O)Nc2ccccc2F)sc2nc3c(cc12)C(=O)CCC3`, 75.1%; for `CCCc1ccnc(NS(=O)(=O)c2ccc(N)cc2)n1`, 79.2%.
The figure for `CCCCCCCCCCCC(c1ccccc1)N(C)C` (stereo not given) is 97.2%; for `COc1ccc(/C=C2\SC(=S)N(CCCN3CCOCC3)C2=O)c(OC)c1` it is -99.3% (active); for `CC(=O)OCC(COC(C)=O)(COC(C)=O)COC(C)=O` it is 93.5%.
With `O=C(N/N=c1/ccoc2cccnc12)N1CCN(c2ncccn2)CC1`, the growth is 37.6%.
In the case of `c1ccc(OCCC[P+](c2ccccc2)(c2ccccc2)c2ccccc2)cc1`, the growth was 47.4%.
The figure for `Cn1c(=O)c2[nH]c(C(O)c3ccc(Cl)cc3)nc2n(C)c1=O` (stereo not given) is 103%.
For `Nc1c(C(=O)NC2CCCCC2)sc2nc3c(cc12)C(=O)CCC3` the value was 95.4%; for `COc1cc(OC)cc(-c2n/c(=C\c3c(O)[nH]c4ccc(OC)cc34)cc3c2=Nc2ccccc2-3)c1`, 92.4%; for `CC(CNC(Cc1ccccc1)c1ccccc1)NC(Cc1ccccc1)c1ccccc1` (stereo not given), 34.8%.
The figure for `Cc1ccc(S(=O)(=O)Oc2ccccc2-c2ccccc2)cc1` is 53.5%.
Consider `CC1(C)CC(OCCCC[P+](c2ccccc2)(c2ccccc2)c2ccccc2)CC(C)(C)N1O`, for which the growth is 12.7%.
The figure for `CCN1CCN(c2nc(NNC(=O)c3cccc(OC)c3)nc(N3CCN(C(c4ccccc4)c4ccccc4)CC3)n2)CC1` is 94.5%.
